According to PubChem BioAssay AID1159580 (chemical genetic matrix, 2015):
Values joined by “and” are separate entries in the source; they are usually repeats but may differ in a detail not shown here. Identical values can stand only once. Out of some 5,500 compounds screened, about 2,000 (36%) were called active. Not shown: some 18% with an inconclusive outcome. Rule as the data show it: active = normalized growth mostly below about 0.91 (no sharp cut-off); inconclusive = no clear call, values can overlap the other calls; inactive = mostly above about 0.92. The list shows a part of the results.

Assay: chemical genetic growth profiling, strain panel (AID 1159580);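 also: tested at 20 µM; growth read once vehicle control cultures reached saturation at 30 °C; 1 = growth at the plate median or of vehicle wells; lower values mean less growth of the strain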
Details: S. cerevisiae deletion strains, growth OD

Measured: normalized growth

Cc1ccnc(NS(=O)(=O)c2ccc(N)cc2)n1
inactive: locus YAL013W, strain DEP1, stronger effect = lower value 1 | locus YAL021C, strain ccr4, stronger effect = lower value 0.971 | locus YAL026C, strain drs2, stronger effect = lower value 0.994 | locus YAL030W, strain snc1, stronger effect = lower value 0.999 | locus YBL061C, strain skt5, stronger effect = lower value 0.997 | locus YBR009C, strain hhf1, stronger effect = lower value 1.01 | locus YBR021W, strain FUR4, stronger effect = lower value 0.994 | locus YBR023C, strain chs3, stronger effect = lower value 0.998 | locus YBR171W, strain sec66, stronger effect = lower value 1.02 | locus YBR229C, strain ROT2, stronger effect = lower value 1 | locus YBR231C, strain swc5, stronger effect = lower value 1.01 | locus YBR279W, strain paf1, stronger effect = lower value 1.01 | locus YCL011C, strain gbp2, stronger effect = lower value 0.969 | locus YCL016C, strain dcc1, stronger effect = lower value 0.968 | locus YCL029C, strain bik1, stronger effect = lower value 1.02 | locus YCL061C, strain MRC1, stronger effect = lower value 1.01 | locus YCL069W, strain vba3, stronger effect = lower value 0.998 | locus YCR088W, strain abp1, stronger effect = lower value 1 | locus YDL005C, strain med2, stronger effect = lower value 1 | locus YDL035C, strain GPR1, stronger effect = lower value 1.01 | locus YDL040C, strain nat1, stronger effect = lower value 0.999 | locus YDL074C, strain BRE1, stronger effect = lower value 0.978 | locus YDL101C, strain DUN1, stronger effect = lower value 1.01 | locus YDL134C, strain PPH21, stronger effect = lower value 1.01 | locus YDL185W, strain tfp1, stronger effect = lower value 0.967 | locus YDL192W, strain arf1, stronger effect = lower value 1.02 | locus YDR001C, strain nth1, stronger effect = lower value 0.999 | locus YDR069C, strain doa4, stronger effect = lower value 1.02 | locus YDR101C, strain arx1, stronger effect = lower value 1.01 | locus YDR137W, strain rgp1, stronger effect = lower value 1.03 | locus YDR150W, strain NUM1, stronger effect = lower value 1 | locus YDR159W, strain sac3, stronger effect = lower value 0.968 | locus YDR162C, strain NBP2, stronger effect = lower value 1 | locus YDR195W, strain ref2 1 | locus YDR297W, strain sur2, stronger effect = lower value 1.01 | locus YDR318W, strain mcm21, stronger effect = lower value 1.02 | locus YDR334W, strain swr1, stronger effect = lower value 0.995 | locus YDR335W, strain msn5, stronger effect = lower value 0.986 | locus YDR388W, stronger effect = lower value 1.01 | locus YDR392W, strain spt3, stronger effect = lower value 0.887 | locus YDR502C, strain sam2, stronger effect = lower value 1.01 | locus YEL003W, strain gim4, stronger effect = lower value 1.02 | locus YEL037C, strain rad23, stronger effect = lower value 1.01 | locus YEL061C, strain CIN8 (second series), stronger effect = lower value 1 | locus YEL061C, strain CIN8, stronger effect = lower value 1 | locus YER015W, strain faa2, stronger effect = lower value 0.992 | locus YER016W, strain bim1, stronger effect = lower value 1.01 | locus YER110C, stronger effect = lower value 1.02 | locus YER111C, strain swi4, stronger effect = lower value 0.998 | locus YER155C, strain BEM2 (second series), stronger effect = lower value 1.02 | locus YER155C, strain BEM2, stronger effect = lower value 1 | locus YER167W, strain BCK2, stronger effect = lower value 1.01 | locus YFR010W, strain ubp6, stronger effect = lower value 1.02 | locus YGL078C, strain dbp3, stronger effect = lower value 1.01 | locus YGL086W, strain mad1, stronger effect = lower value 1.01 | locus YGL167C, strain pmr1, stronger effect = lower value 0.992 | locus YGL173C, strain kem1, stronger effect = lower value 1.02 | locus YGL227W, strain vid30, stronger effect = lower value 0.999 | locus YGL240W, strain doc1, stronger effect = lower value 1.03 | locus YGL248W, strain PDE1, stronger effect = lower value 0.998 | locus YGL253W, strain hxk2, stronger effect = lower value 0.996 | locus YGR078C, strain PAC10, stronger effect = lower value 0.971 | locus YGR135W, strain pre9, stronger effect = lower value 1.01 | locus YGR229C, strain SMI1, stronger effect = lower value 0.97 | locus YGR252W, strain gcn5, stronger effect = lower value 0.984 | locus YHR013C, strain ard1, stronger effect = lower value 0.987 | locus YHR027C, strain rpn1, stronger effect = lower value 0.999 | locus YHR030C, strain SLT2, stronger effect = lower value 1 and 0.973 | locus YHR079C, strain IRE1 (second series), stronger effect = lower value 1.01 | locus YHR079C, strain IRE1, stronger effect = lower value 0.973 | locus YHR094C, strain hxt1, stronger effect = lower value 1.01 | locus YHR129C, strain ARP1, stronger effect = lower value 1.01 | locus YHR142W, strain chs7, stronger effect = lower value 1 | locus YHR200W, strain rpn10, stronger effect = lower value 1.01 | locus YIL066C, strain RNR3, stronger effect = lower value 1.01 | locus YIL073C, strain SPO22, stronger effect = lower value 1.02 | locus YIL125W, strain kgd1, stronger effect = lower value 1 | locus YIR030C, strain dcg1, stronger effect = lower value 1.02 | locus YJL092W, strain hpr5, stronger effect = lower value 1 | locus YJL095W, strain BCK1 (second series), stronger effect = lower value 1 | locus YJL095W, strain BCK1, stronger effect = lower value 1.01 and 0.972 | locus YJL115W, strain asf1, stronger effect = lower value 0.992 | locus YJL129C, strain trk1, stronger effect = lower value 0.996 | locus YJL134W, strain LCB3, stronger effect = lower value 1 | locus YJL154C, strain vps35, stronger effect = lower value 1.01 | locus YJL164C, strain tpk1, stronger effect = lower value 0.968 | locus YJL166W, strain qcr8, stronger effect = lower value 1.02 | locus YJL168C, strain set2, stronger effect = lower value 1.01 | locus YJL187C, strain SWE1 (second series), stronger effect = lower value 1.01 | locus YJR043C, strain POL32, stronger effect = lower value 1.01 | locus YJR066W, strain TOR1, stronger effect = lower value 0.937
